Measured values as given in ChEMBL document CHEMBL3988442, “University of Dundee, Small-Polar-MMV Screening Library” (2021).
For some assays here: Potency and affinity values are given separately.

Experiments:
Parameters in all cases: scale not given: direction of the effect not stated beside the values
[1] = biological target: Protein translocase subunit SecA (Escherichia coli (strain K12)) (UniProt P10408); experiment: Assay to Identify E. coli SecA ATPase Inhibitors; assay type: functional; conditions: 30 µM
[2] = biological target: T1, Ubiquitin-activating enzyme e1, putative (Leishmania donovani (strain BPK282A1)) (UniProt E9BSI1); experiment: Leishmania donovani Ubiquitin Activating Enzyme (LdE1); assay type: functional; conditions: 30 µM
T1 sequence (whole entry): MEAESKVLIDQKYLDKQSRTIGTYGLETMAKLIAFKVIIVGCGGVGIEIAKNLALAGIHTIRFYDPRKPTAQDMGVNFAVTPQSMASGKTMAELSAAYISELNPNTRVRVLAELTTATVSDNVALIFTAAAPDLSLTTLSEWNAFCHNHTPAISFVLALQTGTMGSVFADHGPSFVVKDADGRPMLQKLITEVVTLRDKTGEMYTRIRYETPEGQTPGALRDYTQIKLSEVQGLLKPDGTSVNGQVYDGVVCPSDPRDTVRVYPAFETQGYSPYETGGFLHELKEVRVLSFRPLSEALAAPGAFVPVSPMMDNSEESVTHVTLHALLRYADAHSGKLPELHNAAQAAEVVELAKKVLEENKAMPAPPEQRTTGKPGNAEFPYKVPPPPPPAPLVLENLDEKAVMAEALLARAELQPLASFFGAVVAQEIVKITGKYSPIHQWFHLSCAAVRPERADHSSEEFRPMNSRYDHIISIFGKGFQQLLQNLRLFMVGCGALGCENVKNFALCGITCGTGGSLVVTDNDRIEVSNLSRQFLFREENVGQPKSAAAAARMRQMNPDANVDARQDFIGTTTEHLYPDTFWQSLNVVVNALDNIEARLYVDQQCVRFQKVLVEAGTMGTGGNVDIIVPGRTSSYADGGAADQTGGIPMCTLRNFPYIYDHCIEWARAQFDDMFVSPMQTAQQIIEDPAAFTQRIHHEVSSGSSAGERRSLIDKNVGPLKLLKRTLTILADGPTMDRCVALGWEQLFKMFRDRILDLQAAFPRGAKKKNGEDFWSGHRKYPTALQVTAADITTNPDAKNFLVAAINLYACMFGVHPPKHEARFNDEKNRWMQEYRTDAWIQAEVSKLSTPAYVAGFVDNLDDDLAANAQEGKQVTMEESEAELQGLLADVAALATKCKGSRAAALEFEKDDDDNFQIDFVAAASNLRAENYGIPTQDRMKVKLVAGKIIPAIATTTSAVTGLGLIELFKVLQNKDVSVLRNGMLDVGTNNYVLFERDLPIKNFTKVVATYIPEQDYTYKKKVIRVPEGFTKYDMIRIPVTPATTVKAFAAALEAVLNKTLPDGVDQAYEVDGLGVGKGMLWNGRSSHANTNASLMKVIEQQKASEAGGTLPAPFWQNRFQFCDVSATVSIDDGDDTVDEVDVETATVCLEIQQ

[3] = biological target: AMP-activated protein kinase, AMPK (Homo sapiens) (UniProt P54646+O43741+P54619+Q9UGJ0+Q9Y478+Q13131+Q9UGI9); experiment: AMP-dependent Kinase enzyme assay. An in vitro enzyme assay that detects ADP turnover that is directly proportional to AMPK activity. This uses naive AMPK that is activated during the assay with MK-8722; assay type: functional; conditions: 30 µM
[4] = biological target: Sialic acid-binding Ig-like lectin 9 (Homo sapiens) (UniProt Q9Y336); experiment: Hs-Siglec9 ALPHAscreen SOP 20170721; conditions: 10 µM
Trypanosoma cruzi = experiment: Trypanosoma cruzi phosphomannomutase and mannose-1-phosphate guanylyltransferase assay; assay type: functional; conditions: 10 µM
[5] = biological target: T2, Arginase-2, mitochondrial (Homo sapiens) (UniProt P78540); experiment: in vitro enzyme assay to detect the production of urea directly proportional to the activity of Arginase II; assay type: functional; conditions: 33.3 µM; note: in the data most compounds retested in dose-response had high values
T2 sequence (whole entry): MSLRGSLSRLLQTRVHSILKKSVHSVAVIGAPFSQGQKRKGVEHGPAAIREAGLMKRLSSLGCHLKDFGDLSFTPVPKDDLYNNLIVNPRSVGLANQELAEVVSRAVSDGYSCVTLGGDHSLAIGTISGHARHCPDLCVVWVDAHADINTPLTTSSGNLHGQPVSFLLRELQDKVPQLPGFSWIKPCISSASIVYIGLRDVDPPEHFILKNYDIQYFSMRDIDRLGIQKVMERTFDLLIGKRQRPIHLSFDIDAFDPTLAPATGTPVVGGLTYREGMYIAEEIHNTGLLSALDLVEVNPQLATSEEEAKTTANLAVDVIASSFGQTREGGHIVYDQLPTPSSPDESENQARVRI

[6] = biological target: T3, Proteasome subunit beta (Trypanosoma cruzi) (UniProt O96673); experiment: Trypanosoma cruzi proteasome chymotrypsin-like activity (TcProtChymo) assay.; note: in the data most compounds retested in dose-response had high values; assay type: functional; conditions: 9.37 µM
T3 sequence (whole entry): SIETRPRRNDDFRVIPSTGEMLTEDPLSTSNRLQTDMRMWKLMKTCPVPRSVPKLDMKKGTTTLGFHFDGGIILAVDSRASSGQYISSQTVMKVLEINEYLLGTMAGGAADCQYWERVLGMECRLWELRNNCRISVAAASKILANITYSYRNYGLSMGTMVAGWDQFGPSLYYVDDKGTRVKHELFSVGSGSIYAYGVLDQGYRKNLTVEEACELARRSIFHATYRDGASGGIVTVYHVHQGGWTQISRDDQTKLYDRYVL

Homo sapiens = organism: Homo sapiens; experiment: To identify inhibition of the IFN signalling (Jak-Stat) pathway via expression of an eGFP reporter gene under the control of an IFN-stimulated response element (ISRE) containing MxA promoter.; assay type: functional; conditions: 30 µM
[7] = biological target: T4, Tyrosyl-tRNA synthetase, putative (Trypanosoma cruzi (strain CL Brener)) (UniProt Q4DSP6); experiment: Trypanosoma cruzi tyrosyl tRNA synthetase (TcYRS) _High Tyrosine SOP; assay type: functional; conditions: 30 µM; note: in the data most compounds retested in dose-response had high values
T4 sequence (whole entry): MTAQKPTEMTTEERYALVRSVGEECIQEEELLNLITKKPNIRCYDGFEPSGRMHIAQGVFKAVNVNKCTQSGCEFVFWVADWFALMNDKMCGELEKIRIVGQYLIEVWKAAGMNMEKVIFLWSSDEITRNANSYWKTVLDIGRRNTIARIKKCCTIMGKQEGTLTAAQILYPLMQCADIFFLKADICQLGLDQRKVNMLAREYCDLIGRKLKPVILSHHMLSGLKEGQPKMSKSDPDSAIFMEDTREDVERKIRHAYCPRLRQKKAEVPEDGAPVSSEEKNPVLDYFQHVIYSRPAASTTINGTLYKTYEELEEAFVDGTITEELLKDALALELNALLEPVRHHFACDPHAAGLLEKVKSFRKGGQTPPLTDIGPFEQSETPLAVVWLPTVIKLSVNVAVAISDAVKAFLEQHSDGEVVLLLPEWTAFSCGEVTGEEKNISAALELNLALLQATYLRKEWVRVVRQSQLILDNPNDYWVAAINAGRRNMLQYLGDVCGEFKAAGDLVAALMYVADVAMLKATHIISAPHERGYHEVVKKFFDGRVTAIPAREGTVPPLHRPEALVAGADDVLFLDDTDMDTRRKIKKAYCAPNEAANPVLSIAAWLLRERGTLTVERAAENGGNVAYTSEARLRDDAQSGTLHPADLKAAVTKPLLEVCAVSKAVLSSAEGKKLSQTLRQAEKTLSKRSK

[8] = biological target: T4, Tyrosyl-tRNA synthetase, putative (Trypanosoma cruzi (strain CL Brener)); experiment: Trypanosoma cruzi tyrosyl tRNA synthetase (TcYRS) SOP; assay type: functional; conditions: 30 µM
[9] = biological target: Chromo domain-containing protein 1 (Saccharomyces cerevisiae (strain ATCC 204508 / S288c) (Baker's yeast)) (UniProt P32657); experiment: ScCHD-1 Enzyme Inhibition Assay; assay type: functional; conditions: 30 µM; note: in the data most compounds retested in dose-response had high values
Chain of Chromo domain-containing protein 1 (Saccharomyces cerevisiae (strain ATCC 204508 / S288c) (Baker's yeast)) (P32657 whole entry, the tested form may be a part): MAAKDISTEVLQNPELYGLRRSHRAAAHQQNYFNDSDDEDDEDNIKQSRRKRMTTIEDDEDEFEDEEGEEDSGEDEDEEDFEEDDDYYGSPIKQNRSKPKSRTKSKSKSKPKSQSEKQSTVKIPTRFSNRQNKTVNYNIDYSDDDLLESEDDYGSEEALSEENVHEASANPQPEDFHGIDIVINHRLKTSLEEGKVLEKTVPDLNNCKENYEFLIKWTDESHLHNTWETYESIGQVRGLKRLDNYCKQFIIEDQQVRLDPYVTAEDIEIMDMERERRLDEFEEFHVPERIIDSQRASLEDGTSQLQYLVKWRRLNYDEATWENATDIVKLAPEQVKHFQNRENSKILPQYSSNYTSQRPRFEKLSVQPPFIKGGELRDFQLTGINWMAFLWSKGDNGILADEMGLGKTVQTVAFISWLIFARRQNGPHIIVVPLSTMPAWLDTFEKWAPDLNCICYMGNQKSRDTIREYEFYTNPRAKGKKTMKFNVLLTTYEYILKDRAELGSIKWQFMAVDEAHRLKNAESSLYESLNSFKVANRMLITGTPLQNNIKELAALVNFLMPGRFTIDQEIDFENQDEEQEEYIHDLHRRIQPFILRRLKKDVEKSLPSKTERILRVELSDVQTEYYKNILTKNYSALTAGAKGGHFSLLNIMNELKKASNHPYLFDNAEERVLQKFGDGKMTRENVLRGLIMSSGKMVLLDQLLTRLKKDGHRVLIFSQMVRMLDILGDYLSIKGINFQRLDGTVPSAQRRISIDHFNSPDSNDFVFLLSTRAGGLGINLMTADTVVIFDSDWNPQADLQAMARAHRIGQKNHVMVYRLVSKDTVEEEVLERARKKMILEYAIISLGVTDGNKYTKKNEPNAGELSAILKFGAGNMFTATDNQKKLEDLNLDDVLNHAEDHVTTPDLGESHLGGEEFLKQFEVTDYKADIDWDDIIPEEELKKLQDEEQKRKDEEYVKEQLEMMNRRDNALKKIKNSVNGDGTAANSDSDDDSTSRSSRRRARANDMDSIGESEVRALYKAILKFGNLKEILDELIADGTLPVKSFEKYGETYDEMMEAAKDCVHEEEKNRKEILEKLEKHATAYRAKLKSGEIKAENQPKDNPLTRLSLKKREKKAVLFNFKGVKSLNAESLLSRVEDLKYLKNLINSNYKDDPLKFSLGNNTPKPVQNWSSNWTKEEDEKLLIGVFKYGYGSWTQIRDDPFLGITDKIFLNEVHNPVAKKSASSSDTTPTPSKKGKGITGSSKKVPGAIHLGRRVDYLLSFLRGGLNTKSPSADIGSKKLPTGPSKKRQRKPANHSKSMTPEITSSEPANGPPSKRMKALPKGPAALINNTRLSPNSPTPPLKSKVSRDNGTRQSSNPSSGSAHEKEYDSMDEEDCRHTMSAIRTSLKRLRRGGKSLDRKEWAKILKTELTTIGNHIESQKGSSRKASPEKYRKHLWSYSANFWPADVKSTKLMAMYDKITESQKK

Chain of Protein translocase subunit SecA (Escherichia coli (strain K12)) (P10408 whole entry): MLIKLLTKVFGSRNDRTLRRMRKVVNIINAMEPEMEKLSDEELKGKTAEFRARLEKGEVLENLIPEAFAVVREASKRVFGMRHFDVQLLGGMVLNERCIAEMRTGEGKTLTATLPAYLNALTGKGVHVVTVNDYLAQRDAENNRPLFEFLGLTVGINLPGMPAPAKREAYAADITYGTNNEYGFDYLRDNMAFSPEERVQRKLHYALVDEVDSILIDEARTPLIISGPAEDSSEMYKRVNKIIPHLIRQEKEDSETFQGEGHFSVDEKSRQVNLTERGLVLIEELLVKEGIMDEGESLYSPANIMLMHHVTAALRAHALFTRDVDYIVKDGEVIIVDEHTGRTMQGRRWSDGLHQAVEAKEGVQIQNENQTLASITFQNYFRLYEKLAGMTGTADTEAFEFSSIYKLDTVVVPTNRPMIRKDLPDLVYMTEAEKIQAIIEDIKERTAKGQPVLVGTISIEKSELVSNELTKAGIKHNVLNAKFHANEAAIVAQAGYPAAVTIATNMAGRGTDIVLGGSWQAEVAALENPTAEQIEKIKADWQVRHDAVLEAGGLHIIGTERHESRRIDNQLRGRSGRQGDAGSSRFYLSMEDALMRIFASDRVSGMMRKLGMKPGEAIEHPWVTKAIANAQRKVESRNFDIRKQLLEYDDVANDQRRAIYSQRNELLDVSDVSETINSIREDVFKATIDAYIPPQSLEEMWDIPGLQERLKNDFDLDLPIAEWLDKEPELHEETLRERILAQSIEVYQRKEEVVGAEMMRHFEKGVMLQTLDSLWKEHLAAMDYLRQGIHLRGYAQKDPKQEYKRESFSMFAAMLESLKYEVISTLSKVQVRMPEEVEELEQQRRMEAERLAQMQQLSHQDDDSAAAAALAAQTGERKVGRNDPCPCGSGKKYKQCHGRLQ
Chain of Sialic acid-binding Ig-like lectin 9 (Homo sapiens) (Q9Y336 whole entry): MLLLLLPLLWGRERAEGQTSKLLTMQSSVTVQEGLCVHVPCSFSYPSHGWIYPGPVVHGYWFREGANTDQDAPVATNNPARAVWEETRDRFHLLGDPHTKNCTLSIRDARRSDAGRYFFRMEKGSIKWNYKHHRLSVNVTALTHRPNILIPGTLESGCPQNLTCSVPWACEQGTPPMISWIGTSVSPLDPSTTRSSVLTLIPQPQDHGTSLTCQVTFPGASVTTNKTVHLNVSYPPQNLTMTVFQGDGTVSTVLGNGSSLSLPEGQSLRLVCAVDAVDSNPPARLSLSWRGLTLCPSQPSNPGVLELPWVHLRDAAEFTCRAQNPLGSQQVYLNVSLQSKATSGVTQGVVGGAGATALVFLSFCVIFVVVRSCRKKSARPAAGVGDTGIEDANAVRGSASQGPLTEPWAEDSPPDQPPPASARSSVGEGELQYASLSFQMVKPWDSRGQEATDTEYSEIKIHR

SMILES | Percent Effect [1] [%] | Percent Effect [2] [%] | Percent Effect [3] [%] | Percent Effect [4] [%] | Percent Effect (Trypanosoma cruzi) [%] | Percent Effect [5] [%] | Percent Effect [6] [%] | Percent Effect (Homo sapiens) [%] | Percent Effect [7] [%] | Percent Effect [8] [%] | Percent Effect [9] [%]
CCS(=O)(=O)N1CC[C@H](OC)[C@@H]1Cc1ccncc1 | -2.5 | 13.5 | -1.61 | -11.3 | -4.59 | -9.87 | 15.3 | 7.61 | 0 | 7.69 | -5.24
Cc1cccc(-c2noc(CN3CCCC(Cn4cncn4)C3)n2)c1 (stereo unspecified) | -6.12 | 20.2 | -9.05 | 10.8 | 8.59 | 3.04 | 5.16 | 5.05 | 6.4 | 21.5 | -4.86
Cn1ccnc1-c1cccc(NC(=O)NCCN2CCOCC2)c1 | -4.99 | 15.3 | -5.8 | 16.5 | 4.57 | 16.3 | 10.9 | 9.44 | 5.26 | 10.3 | -4.33
COC(=O)C(NC(=O)COC1CCCC1)c1cc(F)ccc1F (stereo unspecified) | -6.55 | 7.79 | -4.98 | 20.1 | 5.06 | -7.83 | 2.7 | -0.885 | 4.85 | 21.9 | -9.9
COc1ccc(C2Nc3cc(Cl)ccc3C3=NCCN32)cc1OC (stereo unspecified) | -5.72 | 2.67 | 2.8 | 3.39 | 3.54 | -5.83 | 13.1 | 8.26 | 4.25 | 8.97 | -11.7
Cc1nc(C)n(CC2CN(Cc3cccc(C#N)c3)CCO2)n1 (stereo unspecified) | -0.461 | 13.5 | -1.52 | 2.34 | 2.74 | 0.802 | 14.6 | 0.861 | -10.3 | 18.5 | -3.18
CC(=O)N1CCN(C(=O)CCOc2ccc(C(C)C)cc2)CC1 | -2.33 | 7.89 | 5.03 | 10.9 | -2.26 | 2.3 | 14.4 | 0.908 | 5.39 | 4.88 | -1.04
Cc1noc(C)c1CNC(=O)N1CCN(Cc2cscn2)CC1 | -5.7 | 15.8 | -5.03 | 9.82 | 5.45 | 0.766 | 3.51 | -2.83 | 6.37 | 17.1 | -14.9
Cc1cccc(NC(=O)[C@@H]2CCCN2CC(=O)N2CCCCCC2)n1 | -4.79 | 16 | -8.35 | 23.6 | 5.75 | 34.4 | 14.8 | -1.75 | 4.92 | 16.1 | -6.64
COC(=O)c1ccc(S(=O)(=O)NCc2cccnc2N(C)C)cc1 | -2.49 | 17.7 | 0.13 | -11 | -8.59 | -4.18 | 4.67 | 66.2 | -16.3 | 16.5 | -6.7
Cc1cccc(CN2CCN(Cc3ccccc3)CC(O)C2)n1 (stereo unspecified) | -1.78 | 0 | -4.59 | 2.56 | -0.193 | -1.43 | 9.14 | 4.22 | 8.99 | 19.5 | -3.04
COc1ccc(OC)c(C(C)Nc2nc3c(C)nn(C)c3c(=O)n2C)c1 (stereo unspecified) | -5.58 | -5.2 | 5.05 | 1.13 | -6.2 | -22.1 | 14.8 | 38.9 | -2.15 | -3.7 | -5.55
Cc1csc2c(=O)n3c(nc12)CCN(C(=O)c1cccnc1)CC3 | -2.51 | 9.46 | 13.3 | -1.07 | 4.94 | -1.16 | 8.27 | 4.21 | 4.3 | 6.49 | -13
O=S(=O)(Nc1cnn(C2CCOCC2)c1)c1ccc2c(c1)CCO2 | -1.97 | -2.6 | -19.5 | 5.92 | -0.296 | -9.68 | 12 | 13 | 1.06 | -1.28 | -7.66
O=C(NCCNc1cnccn1)N1CCN(Cc2cccnc2)CC1 | -5.13 | 8.86 | -3.44 | -10.1 | 3.38 | 1.5 | 15.1 | 10.6 | 7.29 | 20.2 | -33.3
O=C(NCCNc1ccc(C(F)(F)F)cn1)c1ccc(Br)cc1F | -3.12 | 10.4 | 7.24 | -16.8 | -5.39 | -2.74 | 11.9 | 6.29 | 3.81 | 14.1 | -26.3
